Assay results published in ChEMBL document CHEMBL3988442, “University of Dundee, Small-Polar-MMV Screening Library” (2021).
Out of some 48,000 compounds screened, about 13,000 (27%) showed an effect of 50% or more. The list shows a part of the results.

system: Wolbachia pipientis; experiment: Anti-Wolbachia Cell-Based Screen; format: functional; parameters: scale not given: in the data most compounds retested in dose-response had high values; conditions: 5 µM

SMILES | Percent Effect [%]
CS(=O)(=O)NCc1cc(=O)n2c(n1)CN(Cc1ccco1)CCC2.O=C(O)C(F)(F)F | -0.8444
N#Cc1cccc(C(=O)N2C[C@H](CO)C[C@H](CN3CCCC3)C2)c1 | -1.985
COCC1c2nnn(C)c2CCN1C(=O)c1ccc(OC)c(F)c1 (stereo not given) | 111.1
CC(CNC(=O)c1c[nH]nn1)Oc1ccccc1Br (stereo not given) | -9.853
Cc1cc(N2CCC(O)(CN(C)C(=O)CCCN)C2)c2cnccc2n1 (stereo not given) | 106
Cc1cccc(C(C(=O)NCC2(O)CCCCC2)N(C)C)c1 (stereo not given) | -2.512
CC(C)OCCOCC(O)CN(C)C(=O)Nc1ccc(F)cc1Cl (stereo not given) | -7.203
Cc1ccccc1OCC1CCCN(C(=O)CN(C)C2CCNCC2)C1 (stereo not given) | 4.855
Cc1ccc(CC(=O)N(C)CC2(O)CCN(c3ccccn3)C2)s1 (stereo not given) | -7.019
O=C(O)C(F)(F)F.O=C(c1ccsc1)N1CCc2c(COCC3CC3)cncc2C1 | -5.644
c1cnc(OCc2nnc3n2CCN(Cc2ccco2)C3)nc1 | -5.792
O=C(NCc1cccc(F)c1)N1CCC2(CC(=O)N(c3ccsc3)C2)C1 (stereo not given) | 6.273
CCc1ncc(C(=O)N(CCOC)Cc2ccccc2F)cn1 | -19.66
Cc1cccc(CN2CCCC(O)(CNCCc3c[nH]cn3)C2=O)c1 (stereo not given) | 23.49
O=C(NCC1(O)CCSC1)c1cccc(-n2cccn2)c1 (stereo not given) | 105.6
O=C(c1cnc(Nc2ccccc2)nc1)N1CCCC2(CCNC2)C1 (stereo not given) | -3.033
Cc1ccsc1C(=O)NC1CCN(c2cnn(C)c2)C1=O (stereo not given) | -14.12
Cn1c(CN2CCOCC2)cc(=O)c(O)c1CN1CCCC1 | 100.1
Cc1cccc(Cn2ccc(NS(C)(=O)=O)n2)c1 | -2.498
COc1cc(CNC(=O)Nc2cc(C(F)(F)F)c[nH]c2=O)ccn1 | -10.71
Cc1nncn1CCNC(=O)C1SCCc2sccc21 (stereo not given) | 0.3971
CN1CC2(CCN(C(=O)Cn3ncc4ccccc4c3=O)CC2)OC1=O | 95.4

SMILES | Percent Effect [%]
CC(=O)NCc1ccc(C(=O)N2CCCc3c(F)ccc(C)c32)cc1 | -14.03
Cc1cc(N2CCC(O)CC2)nc(C)n1 | 10.82
F[C@@H]1CN(Cc2ccccc2)C[C@@H]1OCc1nc2ccccc2[nH]1 | -3.249
COc1ccccc1CNC(Cn1cncn1)c1ccccc1 (stereo not given) | -4.346
CCCN1CCC(Cc2noc(-c3cc4cccnc4nc3C)n2)CC1 | 109.3
CCOC(=O)N1CCC2(CCCN(C3CCOCC3)C2=O)C1 (stereo not given) | 112
Cc1ncsc1CCN(C)Cc1cc2n(n1)CCN(Cc1ccco1)C2 | 0.12
COc1cc(N2CCCC3(CCN(c4cccnc4)C3=O)C2)ncn1.O=C(O)C(F)(F)F (stereo not given) | -87.96
CC(=O)NCC1CCN(c2ccnc3ccc(Br)cc23)CC1 | 3.515
COc1ccc(CN2Cc3cnn(C)c3C(COCC3CC3)C2)cc1 (stereo not given) | 13.17
O=C(Cc1nc(-c2ccncc2)n[nH]1)NCCCN1CCOCC1 | 108.4
CN1CCc2cc(C(CNS(=O)(=O)c3cccs3)N3CCCC3)ccc21 (stereo not given) | -7.457
CCN1CCN(C(=O)c2scnc2C)CC1 | 114.5
CC(C)c1n[nH]c(C2CN(CCc3cccs3)CCO2)n1 (stereo not given) | 96.38
Cc1cc(C)n(-c2cncc(N3CCN(C(=O)C(C)C)CC3)n2)n1 | -1.845
O=C(NCC(F)(F)C(F)F)c1cccnc1 | -7.591
Cc1nc(CN(C)C(=O)Nc2cccc(COC(C)C)c2)no1 | -5.04
Cc1cc2c(cc1Cl)C=CC1(CCN(CC(=O)NC3CCCC3)CC1)O2 | 121.2
CCC(Nc1nc(CCN)nc2ccccc12)c1cc(C)ccn1 (stereo not given) | 5.857
CC(=O)N1CCCC1c1cccc(Cc2ccccc2F)n1 (stereo not given) | 1.098
O=C(c1cn(Cc2ccc(Cl)cc2)nn1)N1CCCO1 | -12.44
Cc1ccc(S(=O)(=O)NC[C@H]2OC[C@@H](NCc3cccs3)[C@@H]2O)cc1 | 7.979

SMILES | Percent Effect [%]
CC(C)c1nc(CN(C)C2CCN(CC(F)(F)F)C2)no1 (stereo not given) | 0.6339
CC(c1ccco1)N(C(=O)COc1ccc(C#N)cc1)C1CC1 (stereo not given) | 1.408
O=C(Nc1ccccc1)C1CN(Cc2cccs2)CC12CCOCC2 (stereo not given) | 0.5273
Cc1ccc(N2CCC(C(O)Cc3ccccc3)CC2)nn1 (stereo not given) | -17.42
CCc1nc(CN2CCCC(Nc3ncnc4ccsc34)C2)no1 (stereo not given) | 25.2
NCC(=O)N1CCC(c2cccc(Oc3ccccc3)n2)CC1 | 130.3
COc1c(CNCc2ccc(Cn3cccn3)cc2)c(C)nn1C | -21.67
Cc1nc(C2CCCN2CC(=O)N(Cc2ccsc2)C2CC2)no1 (stereo not given) | -3.982
CCS(=O)(=O)N1CCN(C(C)c2ccccc2OC)CC1 (stereo not given) | 10.43
CCn1c(C2CCCN(Cc3ccc4ccccc4n3)C2)nn(C)c1=O (stereo not given) | 31.19
Nc1cccc(C2CN(C(=O)CN3CCOCC3)CCO2)n1 (stereo not given) | 104.8
CCCc1ccc(C(=O)N2CCc3c(nc(N(C)C)[nH]c3=O)C2)cc1 | 0.7341
O=c1n(CCNc2cccc3ccccc23)nc2ccccn12 | 88.07
CCNC(=O)N1C[C@@H](NC(C)=O)[C@H](c2ccc(C)o2)C1 | -5.007
CC(=O)Nc1cccc([C@H]2C[C@@H](NC(C)=O)CCO2)c1 | 88.4
Cc1cc(C)c2c(N3CCCN(C(=O)C4CCC4)CC3)ncnc2n1 | 89.28
CN(C)C(=O)c1cccc(C2CNCCN2C)c1 (stereo not given) | 117.5
COc1ccccc1CN(Cc1cccnc1)CC1CCCO1.O=C(O)CC(O)(CC(=O)O)C(=O)O (stereo not given) | 117.4
O=C(NCc1ccc(F)cc1)NCC(O)(c1ccco1)C1CC1 (stereo not given) | -0.2956
O=C(CSc1nncs1)N1CCN(Cc2ccc(Cl)cc2)CC1 | -10.59
COc1ccccc1CNC(C)c1ccc(-n2ccnc2)cc1.Cl (stereo not given) | 2.759
COc1ccc(S(=O)(=O)C(F)(F)F)cc1NC(=O)CSCC#N | 5.684

SMILES | Percent Effect [%]
Cc1cc(C(=O)N2CCCCC2)ccc1NS(C)(=O)=O | -18.21
COc1ccc2nc(C[C@@H]3C[C@@H](C(C)C)[C@H](CN)C=C3C)[nH]c2n1 | 16.51
O=C(CSc1ccccc1)N1CCC(N2CCCCC2=O)CC1 | -3.003
COCCNC(=O)c1ccc2ccc(N(C)CC3CC3)n2c1 | 103.1
CN(C)c1cc(N(C)Cc2cc(C(C)(C)C)n[nH]2)ncn1 | 2.487
COCCN(C)C[C@@H]1CN(C(=O)c2c(C)cccc2OC)C[C@@H]1CO | 2.605
CCn1nc(C)c(C(C)NC(=O)c2cnc(N(C)C)nc2C)c1C (stereo not given) | 101.2
CCc1nnc(CNC2CCCN(Cc3noc(C4CC4)n3)C2)o1 (stereo not given) | 121.7
Cc1cccc(CS(=O)(=O)c2nnc(N3CCOCC3)s2)c1 | -9.139
COc1ccc2nc(C[C@@H]3C[C@@H](C(C)C)[C@H](CN(C)C)C=C3C)[nH]c2n1 | -3.892
COc1ccsc1C(=O)Nc1cc(Br)c(=O)n(C)c1 | -2.156
CCS(=O)(=O)c1ccc(N2CCC(NC(C)=O)CC2)cc1 | -5.151
CSCc1cccc(S(=O)(=O)NCc2cnn(C)c2C)c1 | -8.017
CCOc1ccccc1N1CCN(C(=O)NCc2cc[nH]n2)CC1 | 100.3
CCOc1ccc(CNCc2cccnc2N(C)C)cc1 | 80.05
CCOC(=O)c1ccc(CNC(=O)c2ccon2)o1 | 45.33
CCc1ccc(C2CCCCCN2C(=O)CNC(=O)NC2CC2)o1 (stereo not given) | -27.64
CNCc1cc(F)ccc1Oc1ccc(F)cc1 | 114.4
COCCN(Cc1sccc1C)Cc1nccn1CCOC | 4.16
Cn1cc(Nc2cccc(C(=O)N(CC(N)=O)C3CCCC3)c2)cn1 | 6.719
COc1ccccc1CCC(=O)N1C[C@H](c2ccccc2)[C@@H](N)C1 | -7.051
Cc1noc(C)c1CCC(=O)N1CCN(CCn2cncn2)CC1 | -13.84

SMILES | Percent Effect [%]
CC(c1ncc(-c2ccccc2)o1)N1CCN(C(=O)N(C)C)CC1 (stereo not given) | 106.8
COCCN1CCCC(c2ncc(C(=O)N(C)C)c(C)n2)C1 (stereo not given) | 128.7
Cc1ccc2c(n1)N(CCn1cccn1)CCN(S(C)(=O)=O)C2.O=C(O)C(F)(F)F | 91.26
Cc1cc(CC(=O)N2CCCC2c2nc(C(C)C)no2)on1 (stereo not given) | -3.815
Cc1noc(CN(C)CC2CCN(CCO)CC2)n1 | 3.042
Cc1nc2cc(F)ccc2cc1C(=O)N1CCN(CC(C)O)CC1 (stereo not given) | -9.577
Cc1ccc(CC(=O)NC(C)C(=O)N2CCS(=O)(=O)CC2)cc1 (stereo not given) | -13.94
CC(C)NC(=O)[C@@H]1CN(Cc2nccs2)C[C@H]2OCC[C@H]21 | -53.61
CC(C)c1nc(-c2cc(C(=O)NCCCO)c3ccccn23)cs1 | -2.585
CCCn1ccnc1CN1C[C@@H](CN2CCCCC2)[C@@H](CO)C1 | -0.9532
O=C1NCCCCC1NCc1csc(-c2ccsc2)n1 (stereo not given) | -2.584
Cc1cnc(C(=O)N2CCCC(c3nccn3Cc3cscn3)C2)cn1 (stereo not given) | 3.931
CC(=O)N1CC[C@H]2CC(=O)N(Cc3ccc4c(c3)OCO4)CC[C@H]2C1 | 1.484
O=C(c1[nH]nc2c1CCCC2)N1CCC(OCCN2CCCCC2)C1 (stereo not given) | 5.05
CC1(C)CN(Cc2csc(CS(C)(=O)=O)n2)Cc2ccccc21 | -1.783
CS(=O)(=O)CCC(=O)N1CCC(c2cccc(F)c2)C1 (stereo not given) | -0.1646
CCOc1ccc(C#N)cc1NC(=O)N1CCOC(C(N)=O)C1 (stereo not given) | 8.32
CN(Cc1nc(CC2CC2)no1)CC1COc2ccccc2O1 (stereo not given) | -4.512
CCn1ccnc1CN1CCN(CC(O)c2cccc(F)c2)CC1 (stereo not given) | 152.7
COC(=O)CNC(=O)c1cccc(C(=O)N(C)c2ccccc2)c1 | -13.83
Cc1nc(CCNC(=O)NC2CCCN(c3ncccn3)C2)cs1 (stereo not given) | 107.1
Cc1nc2c(c(NC(C)C)n1)CCN(C(=O)c1ccno1)CC2.O=C(O)C(F)(F)F | -9.631
